Reference: the supplement of paper PMC6555819

system: LXRb:RXRa (NR concentration 270 nM, RXRa partner concentration 90 nM); assay: PBM binding z-score (relative to random genomic background probes); higher = stronger binding; sequences stand for … in GC…GCGATTGACAGCGTAGAATGAAGG
How it was run: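 Custom Agilent 4×180K protein-binding microarrays carried double-stranded probes. Their 34-nt variable regions held direct-repeat seeds, single-nucleotide variants, half-site ablations and random human genomic background sequences. Arrays were incubated 1 h with ligand-free nuclear receptor dimers in PBS pH 7.4, 2% milk, 0.02% Triton X-100, 1 mM DTT, 0.2 mg/mL BSA and 0.4 mg/ml salmon testes DNA. Antibodies against each partner (one per run) detected binding, and scanned fluorescence was regression-normalized. Binding z-scores use random background probes as reference.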

Question: With CTCCAAAGGTCGTGCTCAGGTGAGTATACCAAAC as the sequence, how does the PBM binding z-score read?
Answer: 3.67

Question: TAGCCAAGGTCATGGGCCAGTATACCACGCGAAC was tested. Which PBM binding z-score did it give?
Answer: 4.45

Question: CGAACTACGTCAGAACAGGACAGTGAAGGATGAT was tested. Which PBM binding z-score did it give?
Answer: -1.05

Question: How did the PBM binding z-score turn out when ATATGTTGGTTATCGGGTCATTCAGTTTGCGCAT was run?
Answer: 2.76

Question: Which PBM binding z-score does the source give for ACAGACAGGTTATGAAGGTAACTCAGGCTATCAT here?
Answer: 0.672

Question: Which PBM binding z-score does the source give for CCGACTGGGGCAGAAAGGATACCATACCATCCGG here?
Answer: -0.926

Question: Which PBM binding z-score does the source give for TCACGGAGGACACGAAAGGTCAGAGCTCGACATC here?
Answer: 3.07

Question: Which PBM binding z-score does the source give for TGTCAAAGTTCAAAGGCAACGTAAGTATCCACAC here?
Answer: 3.86

Question: For CCTCGCAGGCCAATCTGGGTCACTCAAGGCTTGA, which PBM binding z-score is on record?
Answer: 0.914

Question: GCGACTGGGGCATCAGCAGGTTACCATTACTTAA was tested. Which PBM binding z-score did it give?
Answer: 0.719

Question: Which PBM binding z-score does the source give for TAGCCTAGGTCATGGGCCAGTATCCCACGCGAAC here?
Answer: 2.29

Question: With TCATATAGGTAAAAGGTGAAATTCGGTGTGGTAA as the sequence, how does the PBM binding z-score read?
Answer: 2.11

Question: CCTATTAGATGACCATAAGGGCAACCGAAGCTCG was tested. Which PBM binding z-score did it give?
Answer: 0.273

Question: For AGAACGAGGGCACGCTGAGTTGGTAGCAGAGTAG, which PBM binding z-score is on record?
Answer: -0.113

Question: How did the PBM binding z-score turn out when AGCACGAGGGCAATGAGTTGATAGCACGGGTGGC was run?
Answer: -0.297

Question: CCGACTGGGGCATAAAGTTACCATAAGCCAGCCC was tested. Which PBM binding z-score did it give?
Answer: -0.42

Question: CGAACTAGGTCATCCAGGACAGTAAATACATTGA was tested. Which PBM binding z-score did it give?
Answer: 2.36

Question: For ATCTCTAGGTGAAGATAGTTCAGTGAATGCAAAT, which PBM binding z-score is on record?
Answer: 0.441

Question: For ACTATTAGTTGACTTGGGGCAACCGATACGACGC, which PBM binding z-score is on record?
Answer: 0.754

Question: Which PBM binding z-score does the source give for TAGCTTAGGTCATTGGGCCAGTATAGTACGCATC here?
Answer: 2.62

Question: With AGAATGCGGTTATTAAGATCAGGGAATTGCGGTC as the sequence, how does the PBM binding z-score read?
Answer: -0.43

Question: With TCTTGTAGATAAGCAGGTTAAGAAAGCTGGCCAA as the sequence, how does the PBM binding z-score read?
Answer: -0.00905

Question: With GCATATAGGTAATACAAGGTGAAAGTTCGATTGT as the sequence, how does the PBM binding z-score read?
Answer: 1.37

Question: GATACAGGGTCAAGGCCAGACTACGCGTATTGAT was tested. Which PBM binding z-score did it give?
Answer: 3.72

Question: How did the PBM binding z-score turn out when TCGGCTAGGTCAGTTGGTCAGCTAACGAGCTGCC was run?
Answer: 0.27

Question: AGTAAAAGTTCAGGACGAGGTAACGTAAAGCACG was tested. Which PBM binding z-score did it give?
Answer: 1.75

Question: How did the PBM binding z-score turn out when AGAACGAGGGCAATGAGTTGATAACACGGGTGGC was run?
Answer: -0.182

Question: Which PBM binding z-score does the source give for TGAATGAGGTTATAAGCTCAGGGAACGTTGCAAA here?
Answer: 1.01

Question: With TCTATTAGTTGATTAGGGCATCCGAAACAGCGGA as the sequence, how does the PBM binding z-score read?
Answer: 0.397

Question: How did the PBM binding z-score turn out when ATATGTAGGTTAAGGGTAATTCAGGTTGGTTCGC was run?
Answer: 1.72

Question: Which PBM binding z-score does the source give for CAAACTAGGTCACAGAGGTCAAATTCCGTGCGTA here?
Answer: 6.71

Question: Which PBM binding z-score does the source give for CGAACGAGGGCATGAGTGGATAGCAAATGCCGAT here?
Answer: 0.059

Question: Which PBM binding z-score does the source give for CCGAGTAGGTTATGGGGCATTCCGGCAACGGTGA here?
Answer: 0.574

Question: With CGTCCCAGGTCATAGGAGGTCAGTGAAGACAGAT as the sequence, how does the PBM binding z-score read?
Answer: 5.07

Question: Which PBM binding z-score does the source give for TTACCAAGTTGAAGGTCGTTGATCCCTCTGTAGA here?
Answer: 1.56

Question: For GCACCAAGGTGAATAGGTCGTTGATGAGTAGGCG, which PBM binding z-score is on record?
Answer: 0.429

Question: How did the PBM binding z-score turn out when ATCGAAAGGTCGTGAGGTGAGTAGACAGAAAGGC was run?
Answer: 2.98

Question: How did the PBM binding z-score turn out when CGAACTAGGTGATCCAGGACAGTGAATACATTGA was run?
Answer: -0.189

Question: TCTTGTAGATTAACAGGAGGTTAAGAAAGATCGA was tested. Which PBM binding z-score did it give?
Answer: 0.95

Question: With AGAATGAGGTTATTAATATCAGGGAATTGCGGTC as the sequence, how does the PBM binding z-score read?
Answer: 1.3
